{
  "source": "the supplement of paper PMC5940239",
  "note": "Values without a mark were called inactive.",
  "data": [
    {"test_system": "Madurella mycetomatis MM55", "assay": "percent growth relative to solvent control; higher = less inhibition, active = 20 or less", "settings": "100 µM; 7 days", "units": {"percent growth": "%"}, "values": [
      {"smiles": "CC(=O)NCC1CN(c2ccc(-c3ccc(CNCc4cn[nH]n4)cc3)c(F)c2)C(=O)O1", "note": "(stereo not given)", "percent growth": 125},
      {"smiles": "COc1ccc2nccc(NC(=O)C3CCN(CCc4ccc(Cl)cc4)CC3)c2n1", "percent growth": 48.8},
      {"smiles": "CCOC(=O)NC(=O)c1ccsc1NC(=O)c1nc2ccccc2s1", "percent growth": 78.6},
      {"smiles": "CC(=O)N1CCN(c2ccc(Oc3ccc(Cl)cc3O)cc2)CC1", "percent growth": 102},
      {"smiles": "FC(F)(F)c1cnc(Sc2nnc(-c3ccncc3)o2)c(Cl)c1", "percent growth": 82.4},
      {"smiles": "CNC(=O)C1Cc2c([nH]c3cc(Cl)ccc23)C2(CCN(CCc3ccccc3)CC2)N1", "note": "(stereo not given)", "percent growth": 70},
      {"smiles": "CC(C)(C)C(=O)N(CCCCCCN1C[C@H](O)[C@@H](O)[C@H](O)[C@H]1CO)C1CCCCCC1", "percent growth": 86.6},
      {"smiles": "CC1(C)Cc2c(c(N3CCOCC3)nc3snc(Br)c23)CO1", "percent growth": 78.9},
      {"smiles": "CCC(NC(=O)c1ccccc1NC(=O)c1ccc(C)cc1)C(=O)OC", "note": "(stereo not given)", "percent growth": 98.3},
      {"smiles": "CCOC(=O)c1cc(-c2csc(Nc3c(C)cc(C)cc3C)n2)on1", "percent growth": 92.2},
      {"smiles": "COc1cc(OC)cc(C(=O)NCC2Cc3cc(Cl)cc(-c4ccncc4)c3O2)c1", "note": "(stereo not given)", "percent growth": 55.9},
      {"smiles": "O=S(=O)(c1ccc(Cl)cc1)N1CCN(C(=S)NCc2ccco2)CC1", "percent growth": 151},
      {"smiles": "O=C(NCCc1c[nH]c2ccccc12)c1cc2ccccc2oc1=O", "percent growth": 109},
      {"smiles": "COc1cccc(OC)c1C(=O)Nc1ccc(Cl)c(-c2nc3ccccc3s2)c1", "percent growth": 78.4},
      {"smiles": "O=C(NCCN1CCCC1)c1cc(NCCN2CCOCC2)nc2ccc(Cl)cc12", "percent growth": 85.5}
    ]}
  ]
}
